# This excerpt belongs to a sample that is enriched for hits.
# JMJD2E inh: qHTS Assay for Inhibitors of Human Jumonji Domain Containing 2E (JMJD2E); actives 1.6% (n = 230,000); Lysine-specific demethylase 4E (Homo sapiens), B2RXH2; Potency, µM (titrated, usually from 57.1 µM), inactives show at the top dose activity change, negative = inhibition, hits mostly inhibitors; AID 2147, 2009; JMJD2E catalytic domain, FDH-coupled NADH fluorescence (FDH is formaldehyde dehydrogenase);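 also: 0% = wells with enzyme and -100% = buffer wells without enzyme; nearly all actives have a fitted effect of over 50% in size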
# GoLoco inh red: qHTS Assay for Inhibitors of RGS12 GoLoco Motif Activity (Red Fluorophore); Gai1:RGS12 GoLoco peptide FP, rhodamine, 10 min; Potency, µM (series often up to 61.6 µM), for inactives: at the highest dose activity, negative = inhibition, most hits filed as inhibitors; actives 0.44% (n = 230,000); AID 880, 2007; active = well fitted inhibition curve with a large enough effect, not every such curve was filed as active; inactive = no such curve, though single readings can be large or run the other way; also: nearly all actives have a fitted effect of over 30% in size
# RECQ1 helicase: qHTS Assay for Inhibitors of RecQ-Like Dna Helicase 1 (RECQ1); ATP-dependent DNA helicase Q1 (Homo sapiens), P46063; RECQ1 DNA unwinding, red fluorescence kinetic read; Potency, µM (top dose mostly 57.3 µM), without a hit: at the highest dose activity, negative = inhibition, most hits filed as inhibitors; actives 0.54% (n = 240,000); AID 2549, 2010;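 also: plate controls were vehicle for no effect and no enzyme for full effect; nearly all actives have a fitted effect of over 30% in size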
#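 50 nM RECQ1T1 preincubated 15 min with compound in Tris pH 8.0 buffer with MgCl2, DTT, Tween-20 and 2.5 ug/ml poly(dI-dC); started with 200 nM TAMRA/BHQ-2 forked duplex and 2 mM ATP. Unwinding read as fluorescence (525/598 nm), two reads 2 h apart.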
# L3MBTL1 block: qHTS Assay for the Inhibitors of L3MBTL1; Lethal(3)malignant brain tumor-like protein 1 (Homo sapiens), Q9Y468; AlphaScreen L3MBTL1–H3K9me1 peptide binding; Potency, µM (titrated, usually from 57.1 µM), without a hit: top-dose activity, negative = inhibition, most hits filed as inhibitors; actives 0.66% (n = 230,000); also: nearly all actives have a fitted effect of over 60% in size
#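 AlphaScreen assay: L3MBTL1 (50 nM final) was preincubated 30 min at room temperature with biotinylated H3(1-15)K9me1 peptide (75 nM final), then 30 min with library compounds; streptavidin donor and nickel chelate acceptor beads (10 ug/mL final) added, 30 min dark.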
# BLM inh: qHTS Assay for Inhibitors of Bloom's syndrome helicase (BLM) | recombinant BLM DNA unwinding, fluorescence dequenching | Potency, µM (highest dose often 56.1 µM), inactives show top-dose activity change, negative = inhibition, usual class: inhibitors | actives 0.2% (n = 350,000) | AID 2528, 2010;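 also: plate controls were vehicle for no effect and no enzyme for full effect; nearly all actives have a fitted effect of over 35% in size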
# APE1 inh: qHTS Assay for Inhibitors of the Human Apurinic/apyrimidinic Endonuclease 1 (APE1) | AID 2517, 2012 | Potency, µM (top dose mostly 65.8 µM), for inactives: at the highest dose activity change, negative = inhibition, actives largely listed as inhibitors | recombinant APE1, TAMRA/BHQ-2 abasic DNA cleavage fluorescence | actives 0.35% (n = 350,000) | DNA repair nuclease/redox regulator APEX1 (Homo sapiens), P27695;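 also: plate controls were vehicle for no effect and reference inhibitor for full effect; nearly all actives have a fitted effect of over 55% in size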
# Target sequence (P27695 whole entry, looked up): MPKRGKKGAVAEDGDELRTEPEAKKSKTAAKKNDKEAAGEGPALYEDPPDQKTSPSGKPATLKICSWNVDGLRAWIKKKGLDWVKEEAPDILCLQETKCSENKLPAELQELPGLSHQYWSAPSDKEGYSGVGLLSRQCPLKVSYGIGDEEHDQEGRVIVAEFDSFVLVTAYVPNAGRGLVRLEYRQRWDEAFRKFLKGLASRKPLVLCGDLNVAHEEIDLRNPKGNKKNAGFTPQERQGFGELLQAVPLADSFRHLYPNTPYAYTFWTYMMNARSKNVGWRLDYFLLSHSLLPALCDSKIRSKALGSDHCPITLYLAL
#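 Enzyme (0.75 nM final) and test compound are incubated 15 min at room temperature before adding 50 nM quenched THF abasic-site duplex. Cleavage dequenches TAMRA, followed at 525/598 nm over three reads one minute apart.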
# * = called active by the depositor; i = inactive; u = inconclusive; x = not tested or not shown; ! = not active in a repeat; [ ] = dose if it differs, or a comment. Unless noted, calls follow the shape of the dose curve; as a rule, active = well fitted curve in the direction sought with a large enough effect; inconclusive = small, poorly fitted or top-dose-only effect, or another doubt; inactive = no such curve, though single readings can be large; an effect the other way counts as inactive or inconclusive. Unless noted, % is scaled to controls: 0 for no effect and ±100 for the full control effect; potency is read from the fitted curve at half-maximal effect.
SMILES,JMJD2E inh,GoLoco inh red,RECQ1 helicase,L3MBTL1 block,BLM inh,APE1 inh
CCOc1ccc(-c2cc(NC(=O)c3c(F)cccc3F)c(C(=O)OC)s2)cc1,x,x,x,x,-3.2%,x
COc1cc(OC)c(NC(=O)Nc2c(C)n(C)n(-c3ccccc3)c2=O)cc1Cl,x,x,x,x,-2.7%,x
COc1ccccc1NC(=O)c1oc2ccccc2c1NC(=O)c1ccccc1C(F)(F)F,x,x,x,x,-5.0%,x
COc1ccccc1-c1no[n+]([O-])c1C#N,x,x,x,x,x,-1.6%
O=[N+]([O-])c1cccc(Cl)c1Cl,x,3.16µM*,-5.3%,x,x,3.3%
COc1ccc(N/N=C(/N=Nc2nc(C)cc(=O)[nH]2)c2ccccc2)cc1,14.1µM*,-2.7%,i,x,-2.8%,-2.3%
COC(=O)[C@@H](N)Cc1ccc(O)c(O)c1,12.6µM*,-11.1%,-10.2%,-2.1%,-3.3%,-6.7%
Oc1ccc(/C=N/Nc2cc(N3CCCC3)nc(N3CCCC3)n2)cc1O,14.1µM*,11.6%,-21.2%,-28.2%,-24.1%,u
O=C(CCN1C(=O)/C(=C/c2ccco2)SC1=S)Nc1ccc(C(=O)O)c(O)c1,x,x,x,x,-7.8%,21.2µM*
CCOc1ccc(/C=N/NC(=O)c2[nH]ncc2Br)c(O)c1,u,8.5%,i,-2.7%,-4.2%,9.5%
CCCCC1OC23CCCCC2C(C#N)(C(=N)O3)C1(C#N)C#N (stereo not drawn),u,-42.0%,-0.3%,-1.2%,-3.4%,-3.3%
CCCNc1c(F)c(F)c2c(C)c3ccccc3nc2c1F,-4.2%,28.2µM*,-4.5%,14.3%,-9.3%,0.9%
Cc1cc(C(=O)COC(=O)c2ccccc2O)c(C)n1CC1CCCO1 (stereo not drawn),x,x,x,-11.3%,x,18.4%
C[N+]12CCCCC1C(COC(=O)c1ccc3c(c1)OCO3)CCC2 (stereo not drawn),22.4µM*,-105.3%,17.6%,x,3.3%,10.1%
Cc1cc(/C=C2/NC(=O)NC2=O)c(C)n1-c1ccccn1,25.1µM*,8.6%,-3.5%,-6.0%,4.0%,12.4%
COC(=O)c1ccc(C2Nc3cccc4cccc(c34)N2)cc1,8.91µM*,-4.8%,-4.2%,u,-5.7%,-0.3%
CCCCCCCCCC[n+]1cccc2c3ccccc3ccc21,u,10µM*,1.4%,x,4.9%,17.9%
O=C(CCN1C(=O)/C(=C\c2ccco2)SC1=S)Nc1ccc(C(=O)O)c(O)c1,x,x,x,x,-8.0%,u
COc1ccc(/C=N\NC(=O)c2ccc(-c3ccccc3)cc2)c(OC)c1OC,x,x,x,x,-2.0%,7.7%
CCOC(=O)c1cc(-c2ccc(/C=C3/C(=O)N(c4ccc(C(=O)O)cc4)N=C3C)o2)ccc1Cl,x,x,x,x,-0.5%,8.44µM*
CN(C)c1ccc(CN2CCC(C(N)=O)CC2)cc1,28.2µM*,-0.8%,i,-2.9%,2.9%,u
CC(C)(C)n1ncc2c(=O)n(Cc3c(F)cc(Cl)cc3F)cnc21,x,x,x,x,x,-0.1%
Nc1ncnc2c1ncn2C1O[C@H](CO)[C@@H](O)[C@@H]1O (stereo partly drawn),x,x,x,2.2%,x,-1.9%
Nc1c(S(=O)(=O)O)cc(NC(=O)c2ccccc2)c2c1C(=O)c1ccccc1C2=O,x,x,x,x,u,21.2µM*
Cc1ccc2[nH]c(-c3ccc(F)cc3F)cc(=O)c2c1,x,-0.9%[88.7 µM],i,x,2.4%[120 µM],-4.0%[120 µM]

# High-throughput results (PubChem BioAssay)
